Counter-ions that a name gives are not always drawn. ± gives the standard deviation.
Experiments:
[1] = test system: Jurkat; experiment: mean cell size (FSC-A) relative to DMSO control (fraction of control); higher = larger cells; conditions: 48 h
Summary of the method: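 Jurkat cells seeded at 600 cells/µl were incubated 1 h, then exposed for 48h to the Enzo Screen-Well FDA Approved Drug Library v2.0 at 25µM in 0.9% (v/v) final DMSO. Drugs that cut counts below 20% of controls were diluted 10-fold and retested, down to 25nM. Cell count and mean cell size (forward scatter area) were read on an Accuri C6 flow cytometer, relative to solvent-only controls. Plates held 6-12 controls; values are means of 3 biological replicates.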

[2] = test system: Jurkat; experiment: cell count relative to DMSO control (fraction of control); higher = more cells (less growth inhibition); conditions: 48 h

SMILES	mean cell size [1]	cell count [2]
CCC(=O)OCC(=O)[C@@]1(OC(=O)CC)[C@@H](C)C[C@H]2[C@@H]3CCC4=CC(=O)C=C[C@]4(C)[C@@]3(Cl)[C@@H](O)C[C@@]21C [Beclomethasone Dipropionate] (concentration: 25 µM)	0.913 ± 0.049	0.774 ± 0.07
COc1nc(N)nc2c1ncn2[C@@H]1O[C@H](CO)[C@@H](O)[C@@H]1O [Nelarabine] (concentration: 25 µM)	1.4 ± 0.014	0.201 ± 0.029
CN[C@H](CC(C)C)C(=O)N[C@H]1C(=O)N[C@@H](CC(N)=O)C(=O)N[C@H]2C(=O)N[C@H]3C(=O)N[C@H](C(=O)N[C@H](C(=O)O)c4cc(O)cc(O)c4-c4cc3ccc4O)[C@H](O)c3ccc(c(Cl)c3)Oc3cc2cc(c3O[C@@H]2O[C@H](CO)[C@@H](O)[C@H](O)[C@H]2O[C@H]2C[C@](C)(N)[C@H](O)[C@H](C)O2)Oc2ccc(cc2Cl)[C@H]1O [Vancomycin·HCl] (concentration: 25 µM)	1.02 ± 0.021	1.19 ± 0.13
Cc1cn([C@H]2C=C[C@@H](CO)O2)c(=O)[nH]c1=O [Stavudine] (concentration: 25 µM)	1.04 ± 0.06	0.764 ± 0.071
CCOC(=O)C1=C[C@@H](OC(CC)CC)[C@H](NC(C)=O)[C@@H](N)C1 [Oseltamivir Phosphate] (concentration: 25 µM)	0.932 ± 0.023	0.939 ± 0.075
CC(C)(O/N=C(\C(=O)N[C@@H]1C(=O)N2C(C(=O)[O-])=C(C[n+]3ccccc3)CS[C@H]12)c1csc(N)n1)C(=O)O [Ceftazidime] (concentration: 25 µM)	0.958 ± 0.011	0.884 ± 0.095
C[C@@H]1C/C=C/C=C/C=C/C=C/[C@H](O[C@@H]2O[C@H](C)[C@@H](O)[C@H](N)[C@@H]2O)C[C@@H]2O[C@](O)(C[C@@H](O)C[C@H]3O[C@@H]3/C=C/C(=O)O1)C[C@H](O)[C@H]2C(=O)O [Natamycin] (concentration: 25 µM)	0.951 ± 0.015	1.01 ± 0.096
Nc1nc(NC2CC2)c2ncn([C@H]3C=C[C@@H](CO)C3)c2n1 [Abacavir Sulfate] (concentration: 25 µM)	1.1 ± 0.033	0.858 ± 0.15
O=C(O)c1ccc(-n2nc(-c3ccccc3O)nc2-c2ccccc2O)cc1 [Deferasirox] (concentration: 2.5 µM)	1.07 ± 0.021	0.636 ± 0.039
Cc1ccc(N(CC2=NCCN2)c2cccc(O)c2)cc1 [Phentolamine·HCl] (concentration: 25 µM)	1.09 ± 0.072	0.612 ± 0.16
CCN[C@H]1C[C@H](C)S(=O)(=O)c2sc(S(N)(=O)=O)cc21 [Dorzolamide·HCl] (concentration: 25 µM)	0.965 ± 0.04	0.675 ± 0.14
CCCN1CCCC[C@H]1C(=O)Nc1c(C)cccc1C [Ropivacaine·HCl Monohydrate] (concentration: 25 µM)	0.978 ± 0.014	0.995 ± 0.057
C=CC1=C(C(=O)O)N2C(=O)[C@@H](NC(=O)/C(=N\O)c3csc(N)n3)[C@H]2SC1 [Cefdinir] (concentration: 25 µM)	0.976 ± 0.059	0.765 ± 0.12
CCCN(CCC)CCc1cccc2c1CC(=O)N2 [Ropinirole·HCl] (concentration: 25 µM)	0.974 ± 0.012	0.958 ± 0.1
Nc1ccc(C(=O)O)c(O)c1 [4-Aminosalicylic Acid] (concentration: 25 µM)	0.914 ± 0.016	0.844 ± 0.14
CCC(=O)O[C@]1(C(=O)CCl)[C@@H](C)C[C@H]2[C@@H]3CCC4=CC(=O)C=C[C@]4(C)[C@@]3(F)[C@@H](O)C[C@@]21C [Clobetasol Propionate] (concentration: 25 µM)	0.898 ± 0.015	0.881 ± 0.18

From the supplement of paper PMC4709259
